Measurements taken from PubChem BioAssay AID686978 (National Center for Advancing Translational Sciences (NCATS), 2013).
Values joined by “and” are separate entries in the source; they are usually repeats but may differ in a detail not shown here. Equal values may be shown once. In all, about 420,000 compounds went through this assay and about 64,000 (15%) were called active. Another 27% or so got no clear call; they are omitted. A selection follows. Values without a mark were called inactive. Calls come from the whole dose curve; as a rule, active = well fitted inhibition curve with a large enough effect; inconclusive = small, poorly fitted or top-dose-only effect; inactive = flat fitted curve, though single readings scatter.

assay: qHTS for Inhibitors of human tyrosyl-DNA phosphodiesterase 1 (TDP1): qHTS in cells in absence of CPT; conditions: DT40 Tdp1-/- hTDP1 cells, no CPT, ATP luminescence, 48 h; activity change, negative = growth inhibition: at 46.2 µM (top of the series); note: nearly all actives have a fitted effect of over 55% in size
Method in brief: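 Seeded 400 DT40-hTDP1 cells/well (vehicle DMSO, no 20 nM CPT); pinned compounds; ≥48 hr at 37 °C; CellTiter-Glo luminescence as viability measure.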
% is set by controls: 0 for no effect and ±100 for the full control effect; potency is the fitted concentration of half-maximal effect.

In order of falling “activity change, negative = growth inhibition” value:
1. CCOC(=O)CNc1nc2ccccc2n2c(C)nnc12  18.8%
2. COCCNC(=O)c1ccc(S(=O)(=O)c2ccc(Cl)cc2)c(NC(C)=O)c1  15.9%
3. Cc1c(NC(=O)CSc2nnc(-c3cccnc3)n2N)c(=O)n(-c2ccccc2)n1C  15%
4. Cc1ccc(C(=O)NCC(=O)OCC(=O)Nc2cccc(S(=O)(=O)N3CCCC3)c2)cc1C  11.6%
5. Cc1c(NC(=O)CSc2nnnn2-c2ccc(C(=O)O)cc2)c(=O)n(-c2ccccc2)n1C  11.1%
6. COc1ccc(S(=O)(=O)N2CCSCC2)cc1  10.9%
7. Cc1cc(NC(=O)CCC(=O)N(CC(=O)NCC2CCCO2)c2ccccc2)no1 (centres undefined)  9.22%
8. COc1ccccc1C(=O)NC(CCSC)C(=O)N1CCN(C(C)=O)CC1 (centres undefined)  9.07%
9. CN(Cc1ccc2nsnc2c1)Cc1nc(Cc2cccc(F)c2)no1  7.53%
10. Cc1ccc(CNC(=O)c2ccc3c(c2)S(=O)(=O)c2ccccc2C3=O)cc1  6.05%
11. Cc1cc(NC(=O)CSCc2ccccc2C)no1  5.45%
12. CCOC(=O)C1(C)NC(c2ccco2)C2C(=O)N(c3ccccc3)C(=O)C21 (centres undefined)  4.49%
13. O=C(Cn1nnc(-c2ccccc2)n1)NCc1ccccc1  2.1%
14. CS(=O)(=O)N1CCC2(CC1)CN(c1ccncc1)C2  2.07%
15. CCCc1nc2oc3c(=O)[nH]cnc3c2c2c1COC(C)(C)C2  0.996%
16. COC(=O)[C@H](Cc1ccccc1)NC(=O)Nc1ccc(S(N)(=O)=O)cc1  0.589%
17. COc1ccc(CCc2nnc(CCC(=O)NCc3cnn(-c4ccccc4C)c3)o2)cc1  -0.135%
18. CCCc1cc(C(=O)Nc2ccc(Cl)cn2)cs1  -0.236%
19. CN1CCN(S(=O)(=O)c2cccc(C(=O)Nc3cccc(S(N)(=O)=O)c3)c2)CC1  -0.704%
20. CCC(C)N(C(=O)COC(=O)c1nc(Cl)ccc1Cl)C1CCS(=O)(=O)C1 (centres undefined)  -1.31%
21. NC(CSC12CC3CC(CC(C3)C1)C2)C(=O)O (centres undefined)  -1.44%
22. CC(=O)NC(CC(=O)Nc1cccc(S(=O)(=O)N2CCCC2)c1)c1ccccc1 (centres undefined)  -1.79%
23. C=CCSc1nc2c(c(=O)[nH]1)C(C(C)C)C(C#N)=C(N)O2 (centres undefined)  -1.99%
24. CCOC(=O)C1(Cc2ccc(Cl)cc2)CCN(C(=O)C2=NNC(=O)CC2)CC1  -2.39%
25. O=C(Nc1ccccc1)c1ccc2c(c1)OCCCO2  -2.63%
26. Cc1cccc(C(=O)Nc2nnc(S(=O)(=O)N3CCCCCC3)s2)c1  -3.13%
27. O=C(NCCCN1CCOCC1)c1ccccc1NS(=O)(=O)c1ccc(F)cc1  -3.35%
28. COc1ccccc1C(=O)NC(CCSC)C(=O)NNC(=O)c1ccccc1C (centres undefined)  -3.37%
29. CSCCC(NC(=O)c1ccccc1)C(=O)N1CCCCCCC1 (centres undefined)  -4.61%
30. CC(C)(O)CCC(O)[C@@](C)(O)C1CC[C@]2(O)C3=CC(=O)C4CC(O)C(O)C[C@]4(C)C3CC[C@]12C (some centres undefined)  -4.62%
31. O=C(NNC1=NCCC1)c1cccc(S(=O)(=O)N2CCCCC2)c1  -5.16%
32. O=C(Nc1ccc(S(=O)(=O)Nc2ncccn2)cc1)c1cncc(Br)c1  -5.2%
33. COc1ccc(S(=O)(=O)N2CCOC2CNC(=O)C(=O)NCc2ccncc2)cc1C (centres undefined)  -5.53%
34. O=C(COC(=O)c1ccc(Br)o1)NC12CC3CC(CC(C3)C1)C2  -6.16%
35. CC1CCCC(NC(=O)CSc2nccn2C)C1C (centres undefined)  -6.17%
36. O=C(Nc1nnc(SCc2ccc(Cl)cc2Cl)s1)C1COc2ccccc2O1 (centres undefined)  -6.33%
37. CN(C)CCNC(=O)C(C(=O)c1ccccc1)n1ccccc1=O (centres undefined)  -6.39%
38. Cn1nnnc1SCC(=O)Nc1cccc(S(=O)(=O)N2CCCCC2)c1  -6.39%
39. CCN(CC)CCN1C(=O)C(=O)/C(=C(/O)c2ccccc2)C1c1ccccc1F (centres undefined)  -6.62%
40. CCN(CC(=O)Nc1ccc(S(=O)(=O)N2CCCC2)cc1)CC(=O)Nc1cccc(OC)c1  -6.85%
41. CC(NS(=O)(=O)c1ccc(Cl)cc1)C(=O)Nc1ccc2c(c1)OCCO2 (centres undefined)  -7.09%
42. CCOC(=O)c1oc2c(CN3CCN(CCO)CC3)c(O)c(CC)cc2c(=O)c1-c1nc2ccccc2s1  -7.24%
43. COCCNC(=O)c1cc2c(Br)ccc(Br)c2nc1N  -7.33%
44. COc1ccccc1-c1ccc(C(=O)N(C)C(C)c2ccon2)c(N2CCN(c3ccccc3F)CC2)n1 (centres undefined)  -7.99%
45. Cc1ccc(OCCNC(=O)CNC(=O)c2ccc(C)c(C)c2)cc1  -9.12%
46. CSc1ccc(S(=O)(=O)NCC(=O)OCC(=O)NC2(C#N)CCCCC2)cc1[N+](=O)[O-]  -9.24%
47. C=CCN1CCN(c2ccncc2S(=O)(=O)N2CCN(C)CC2)CC1  -9.36%
48. O=C(NCCCN1CCOCC1)c1ccccc1NS(=O)(=O)c1ccc(Br)cc1  -9.57%
49. O=C(Nc1nncs1)c1cccc(S(=O)(=O)N2CCCCC2)c1  -11.5%
50. O=C(NC(=S)N1CCN(Cc2ccccc2)CC1)c1ccccc1  -11.6%
51. N/C(=N\OC(=O)/C=C/c1ccccc1)c1ccc(Br)cc1  -11.8%
52. O=C(COC(=O)c1cccnc1Cl)NC12CC3CC(CC(C3)C1)C2  -12.2%
53. CCOC(=O)NC(=O)CSc1nnc(SCCC(=O)O)s1  -12.6%
54. O=C(NC(=S)Nc1ncccn1)c1ccccc1Br  -12.9%
55. Cc1nnc(SCC(=O)Nc2ncc3c(n2)CC(C)(C)CC3=O)s1  -14.6%
56. Cc1ccc(-c2nnc3c4ccccc4c(C)nn23)cc1NC(=O)c1cccc(Br)c1  -14.7%
57. O=C(CN1CCOCC1)Nc1c(-c2ccccc2)c2cc(Br)ccc2[nH]c1=O  -15.2%
58. CS(=O)(=O)N1CCCC(C(=O)N2CCOCC2)C1 (centres undefined)  -15.6%
59. COc1ccc(CCNC(=O)C(=O)NCC2OCCN2S(=O)(=O)c2ccc(F)cc2)cc1OC (centres undefined)  -16.9%
60. Cc1cc(NC(=O)CS(=O)(=O)c2cn(C)c3ccccc23)no1  -17.2%
61. CCC(C)C(=O)Nc1cc([N+](=O)[O-])ccc1Cl (centres undefined)  -17.5%
62. COc1cc2c(cc1/C=C1/NC(=O)N(c3ccccc3)C1=O)OCO2  -17.6%
63. CCCS(=O)(=O)Nc1ccc(-c2cn3c(n2)SCC3)cc1  -17.9%
64. COc1ccc(CNC(=O)Cn2nnc(-c3ccccc3F)n2)cc1  -18.4%
65. CCOc1ccc2nc(NCCNS(=O)(=O)c3ccccc3)c(C#N)cc2c1  -18.8%
66. COc1cccc(C(c2c(O)cc(C)n(Cc3ccco3)c2=O)N2CCN(c3ccccc3)CC2)c1 (centres undefined)  -20%
67. Cc1ccccc1OCc1nc2c3cnn(-c4ccccc4F)c3ncn2n1  -20.3%
68. N=c1c2c3c(sc2ncn1N)CCCC3  -20.3%
69. COc1ccc(Cc2nnc(SCC(=O)c3cccc([N+](=O)[O-])c3)n2C)cc1  -20.5%
70. O=[N+]([O-])c1ccccc1/C=C/CN1CCCC(CO)C1 (centres undefined)  -21.2%
71. O=C(Nc1ccc(S(=O)(=O)N2CCCC2)cc1Cl)C1=COCCO1  -23.1%
72. O=C(Nc1ccc(N2CCCC2=O)cc1)c1cncc(Br)c1  -23.8%
73. Cc1ccc(S(=O)(=O)N2CCCCC2)cc1NC(=O)CCNC(=O)c1ccccc1  -24.2%
74. O=C(Nc1nc2c(F)cc(F)cc2s1)C1COc2ccccc2O1 (centres undefined)  -25.4%
75. CCOC(=O)c1c(C2CC2)csc1NC(=O)CSCc1c(C)noc1C  -27.5%
76. CCC(=O)N1CCc2cc(S(=O)(=O)NCCC(=O)Nc3cccc(C)c3C)ccc21  -27.6%
77. CCOc1ccc(NC(=O)CN(C)CC(=O)NC(C)c2ccccc2)cc1OCC (centres undefined)  -27.8%
78. O=C(NCc1ccc(Cl)cc1)c1ccc2c(c1)nnn2C1CCCC1  -27.9%
79. CCOc1cc2[nH]c(=O)n(Cc3ccc(C(=O)NCCCN4CCCC4=O)cc3)c(=O)c2cc1OCC  -28.4%
80. C=CCN(CC=C)CCOc1ccccc1[N+](=O)[O-]  -28.7%
81. Cn1c(=NC(=O)CSCC(=O)N2CCOCC2)sc2ccccc21  -29.2%
82. CC(C)(C)N1C(=O)[C@H]2[C@@H](c3ccc(Br)cc3)N3C(=O)N(c4cccc(Cl)c4)C(=O)[C@@]3(C)[C@H]2C1=O  -29.3%
83. O=C(Nc1cccnc1)c1ccc2c(c1)OCO2  -29.5%
84. COc1c(Cl)cc(C(=O)Nc2ccc(Cl)cn2)cc1Cl  -47.3%

For `COc1ccccc1C(=O)NC(CCSC)C(=O)N1CCN(C/C=C/c2ccccc2)CC1` (centres undefined), the Potency was 20.6 µM (active).
For `CSCCC(NC(=O)c1ccccc1)C(=O)N1CCN(Cc2ccc(Cl)cc2)CC1` (centres undefined), the Potency was 10.3 µM (active).
For `COc1cc(-c2nnn(CC(=O)NCc3ccccc3)n2)cc(OC)c1OC`, the Potency was 14.6 µM (active).
In the case of `COc1cc(C(=O)OCC(=O)NC23CC4CC(CC(C4)C2)C3)cc(OC)c1OC`, the Potency is reported as 18.4 µM (active).
With `O=C(NCCCN1CCOCC1)c1cnn2c(-c3ccccc3)cc(-c3ccccc3)nc12` the Potency was 20.6 µM (active).
With `CCCCN=C1N/C(=C\c2ccco2)C(=O)N1c1ccccc1` the Potency was 29.1 µM (active).
For `O=C(Nc1ncc([N+](=O)[O-])s1)C1COc2ccccc2O1` (centres undefined), the Potency was 18.4 µM (active).
With `O=C(CCNC(=O)c1ccc(Br)cc1)Nc1cccc(S(=O)(=O)N2CCCCC2)c1` the Potency was 18.4 µM (active).
For `O=C(Nc1cccc(S(=O)(=O)N2CCCCC2)c1)c1ccc2c(c1)OCO2`, the Potency was 16.4 µM (active).
With `O=C(Nc1cccc(S(=O)(=O)Nc2ccc(Cl)cc2)c1)c1ccc2c(c1)OCCO2` the Potency was 10.3 µM (active).
With `O=C(Nc1cccc(S(=O)(=O)N2CCCC2)c1)c1cncc(Br)c1` the Potency was 13 µM (active).
With `O=C(Nc1cccc(S(=O)(=O)N2CCCCC2)c1)c1cncc(Br)c1` the Potency was 18.4 µM (active).
In the case of `CCN(CC(=O)Nc1cccc(S(=O)(=O)N2CCCCC2)c1)Cc1ccccc1`, the Potency is reported as 23.1 µM (active).
For `O=C(Nc1nnc(S(=O)(=O)N2CCCCCC2)s1)c1cccc(Br)c1`, the Potency was 4.61 µM (active) and 20.6 µM (active).
In the case of `O=C(Nc1ccc(Cl)cn1)c1ccc2c(c1)OCCO2`, the Potency is reported as 18.4 µM (active).
In the case of `Cc1noc(C)c1CSCC(=O)Nc1ccc(Br)cc1Cl`, the Potency is reported as 10.3 µM (active).
For `COc1ccc(CCNC(=O)C(=O)NCC2OCCN2S(=O)(=O)c2ccc(OC)c(C)c2)cc1` (centres undefined), the Potency was 18.4 µM (active).
For `CC1=Nc2cc(C(=O)NCc3ccc(C)cc3)ccc2Sc2ccc(Cl)cc21`, the Potency was 20.6 µM (active).
With `COCCNC(=O)c1ccc2c(c1)N=C(C)c1cc(C)ccc1S2` the Potency was 0.461 µM (active).
With `Cc1c(NC(=O)CSc2cccc3cccnc23)c(=O)n(-c2ccccc2)n1C` the Potency was 23.1 µM (active).
